# HEK293 tox: cytotoxicity in counter-screen for GLP-1R inverse agonists. HEK293 cAMP-luciferase reporter cells, luminescence, 24 h. Potency, µM (titrated, usually from 38.3 µM), inactives show at the highest dose activity change, negative = inhibition, usual class: inhibitors. hit rate 0.13% among 410,000;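 note: loss of luciferase light is scored as toxicity; potency is the fitted concentration of half-maximal effect; % is set by controls: 0 for no effect and ±100 for the full control effect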
#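 A 23 nL compound transfer followed 12 hours of cell culture at 37 deg C; exposure then lasted 24 hr. Luciferase assay detection reagent was dispensed and plates read for luminescence after a 12 min room-temperature wait.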
# DRD3 antagonist: D3 dopamine receptor (human) antagonism; hit rate 2.5% among 360,000; D3R cells, DiscoveRx beta-arrestin luminescence, antagonist mode; active compounds read low; max response, negative = inhibition, %; in the data active = max response below about -50%; inconclusive = no clear call, values can overlap the other calls; note: % is set by controls: 0 for no effect and ±100 for the full control effect
#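 Cells plated overnight at 1500 cells/well, then exposed to library compounds with dopamine controls for 90 minutes at 37 degrees C. DiscoveRx reagent added for 30–60 minutes at room temperature; luminescence read, quantitative HTS format.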
# D3 ag: activates the human D3 dopamine receptor. D3R DiscoveRx beta-arrestin cells, luminescence, 90 min. P35462. max activation, %. hit rate 0.58% among 410,000; in the data active = max activation above about 30%; note: 0% is about no effect
#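 Agonist-mode cell screen: cells plated at 1500/well and incubated overnight at 37 °C, then exposed to library compounds for 90 min at 37 °C. Detection reagent was added for 30–60 min at room temperature, and luminescence was read.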
# GLP1R inv ag: GLP-1 receptor (human) inverse agonism; P43220; HEK293 GLP-1R CRE-luciferase, luminescence, 24 h; GLP-1R form is constitutively active; Potency, µM (doses to about 38.3 µM), inactives show at the top dose activity change, negative = inhibition, actives largely listed as inhibitors; hit rate 1.6% among 410,000; AID 624417; note: potency is the fitted concentration of half-maximal effect; % is set by controls: 0 for no effect and ±100 for the full control effect; nearly all actives have a fitted effect of over 55% in size
# Target sequence (P43220 whole entry, looked up): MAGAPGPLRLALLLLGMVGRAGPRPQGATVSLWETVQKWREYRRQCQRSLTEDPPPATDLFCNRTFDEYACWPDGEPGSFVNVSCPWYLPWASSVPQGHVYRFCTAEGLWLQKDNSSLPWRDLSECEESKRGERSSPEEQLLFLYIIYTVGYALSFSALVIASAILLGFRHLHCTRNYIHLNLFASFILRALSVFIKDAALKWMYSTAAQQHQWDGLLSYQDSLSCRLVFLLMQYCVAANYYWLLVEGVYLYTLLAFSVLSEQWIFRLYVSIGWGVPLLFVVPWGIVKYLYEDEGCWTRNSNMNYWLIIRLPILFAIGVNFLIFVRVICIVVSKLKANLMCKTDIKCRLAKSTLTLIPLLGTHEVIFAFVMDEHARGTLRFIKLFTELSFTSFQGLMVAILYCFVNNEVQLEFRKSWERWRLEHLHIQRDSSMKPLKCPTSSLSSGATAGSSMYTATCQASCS
#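 qHTS in 1536-well format: reporter HEK293 cells expressing constitutive GLP-1R activity in DMEM + 10% Nu serum, 24 hr with compounds at 37 deg C, luminescence read after 12 min with detection reagent.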
# GLP-1R agonist: GLP-1 receptor (human) agonism | P43220 | HEK293 GLP-1R CRE-luciferase, luminescence, 4-6 h; cells express a hypersensitive GLP-1R form | Potency, µM (top dose mostly 45.6 µM), without a hit: at the highest dose activation, hits mostly activators | hit rate 0.007% among 380,000 | AID 624172; note: potency is the fitted concentration of half-maximal effect; % of control where 0% means no effect
# ClpP mod: qHTS Assay for Activators of ClpP | ATP-dependent Clp protease proteolytic subunit (Bacillus subtilis (strain 168)), P80244 | purified B. subtilis ClpP, FRET peptide cleavage, 20 min | Potency, µM (top dose mostly 57.5 µM), for the others: at the highest dose activity change, negative = active | hit rate 1.9% among 340,000 | AID 651965, 2013; active = well fitted falling curve with a large enough effect; inconclusive = small, poorly fitted or top-dose-only effect; inactive = no such curve, though single readings can be large or run the other way; note: potency is the fitted concentration of half-maximal effect; the source files actives as falling curves though it sought activators and does not explain the sign; nearly all actives have a fitted effect of over 65% in size
# Target sequence (P80244 whole entry, looked up): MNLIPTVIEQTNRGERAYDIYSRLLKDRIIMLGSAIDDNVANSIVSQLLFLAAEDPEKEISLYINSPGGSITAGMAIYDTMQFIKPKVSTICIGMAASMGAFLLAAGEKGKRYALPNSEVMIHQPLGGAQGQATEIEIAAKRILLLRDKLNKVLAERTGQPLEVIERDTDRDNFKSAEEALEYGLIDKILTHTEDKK
#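 FRET quenching reversal measured ClpP activation: 10 microg/mL B. subtilis ClpP at pH 8 with the FRET-FV decapeptide, read at 430 nm after 320 nm excitation. The 20-min minus 0-min signal was scaled between DMSO/no-enzyme wells and ADEP (5.8 microM final).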
# * marks the source's active call; other numbers are inactive results; ? = inconclusive; . = no result shown; [ ] = remark or other dose. Shown are actives, neighbours in structure and some others; about 5.7% of the full set was active somewhere. Unless noted, calls come from the whole dose curve; as a rule, active = well fitted curve in the direction sought with a large enough effect; inconclusive = small, poorly fitted or top-dose-only effect, or another doubt; inactive = no such curve, though single readings can be large; an effect the other way counts as inactive or inconclusive.
SMILES,HEK293 tox,DRD3 antagonist,D3 ag,GLP1R inv ag,GLP-1R agonist,ClpP mod
Cc1cc(C)c(C#N)c(=N)o1,12%,0,-2,1%,2%,2.8µM*
CCC(C(=O)Nc1cc(OC)ccc1OC)n1nc(-c2ccccc2)c2c(c1=O)CCCC2 (centres undefined),-10%,.,-4,13µM*,.,-3%
COc1ccc(NS(=O)(=O)c2ccc(NC(=O)c3ccc(N(C)S(C)(=O)=O)cc3)cc2)c(OC)c1,4%,6,0,6%,-8%,25µM*
CCc1ccc(-n2c(=O)c3c4c(sc3n(CC(=O)NCCCOC)c2=O)CCCC4)cc1,2%,.,-15,-2%,-1%,0%
COc1cccc(C(=O)Nc2ccccc2-c2nnc(-c3ccc(C(C)(C)C)cc3)o2)c1,0%,.,3,-12%,-8%,-3%
O=C(COc1ccc(Cl)cc1)N1CCN(Cc2ccc3c(c2)OCO3)CC1,-15%,4,-35,?,-2%,0%
O=C1NC[C@H](CC2CCCCC2)N(CCc2cccc3ccccc23)C1=O,6%,-25,-8,15%,9%,-3%
CCOC(=O)C1CCCN(CCC(=O)Nc2ccccc2)C1 (centres undefined),-5%,-8,-13,6%,-9%,1%
COc1ccc(CNC(=O)c2cnn(-c3ccccc3)c2-n2cccc2)cc1OC,-3%,.,-6,1%,.,3%
CCN(CC)CCCNC(=O)c1ccc2c(c1)NC(=O)C(CS(=O)(=O)Cc1cccc(Br)c1)N2 (centres undefined),-2%,.,-23,-7%,.,3.5µM*
O=C(c1ccccc1)C1N=NCC1c1ccc(Cl)cc1 (centres undefined),-7%,1,7,10µM*,17%,.
COc1cc2ccccc2cc1C(=O)N(CCN(C)C)c1nc2ccc(C)cc2s1,-14%,-8,-18,4µM*,6%,2%
CN(C)S(=O)(=O)c1cccc(NC(=O)CSc2ncnc3ccccc23)c1,-13%,0,65*,?,3%,.
CCOc1cc(S(=O)(=O)NCc2ccc(OC)cc2)c(OCC)cc1-n1cnnn1,?,-16,-1,0%,0%,22µM*
O=C(/C=C/c1ccccc1Cl)c1ccc(O)cc1,-21%,-16,-13,?,-4%,.
COc1cc(/C=C/c2nc3cc(Cl)ccc3c(=O)n2-c2cccc(C(F)(F)F)c2)cc(OC)c1OC,1%,.,0,-20%,.,1%
CCOC(=O)c1[nH]cnc1C(=O)NC1CCN(C(=O)OC(C)(C)C)CC1,24%,11,34*,38%,9%,0%
S=c1nn[nH]c2ccccc12,-21%,-20,85*,0%,7%,.
COc1ccc(CCN(C)CCCC(C#N)(c2cc(OC)c(OC)c(OC)c2)C(C)C)cc1OC (centres undefined),-3%,-57*,-84,?,5%,1%
O=C(NCc1ccc(OC(F)(F)F)cc1)c1cccc2c1C(=O)c1ccc(N3CCCCC3)cc1S2(=O)=O,5%,45,23,3%,6%,2%
CCN(CC)c1ccc(/C=C2/C(=O)c3ccc(C(=O)O)cc3C2=O)cc1,-24%,-56*,-11,21%,3%,0%
COc1ccc(NC(=O)CN2C(=O)CC(c3ccc(C)c(C)c3)=Nc3ccccc32)cc1OC,-10%,.,5,0%,.,-2%
Cc1cccc(N2CCN(c3nc4ccccc4c4nnc(C)n34)CC2)c1C,3%,.,13,3%,.,-2%
Oc1ccc(N=Nc2cccc(Cl)c2)cc1C=Nc1ccc(N2CCOCC2)cc1,3%,-76*,7,22%,0%,-4%
COc1cc(C(O)C(=O)O)ccc1O (centres undefined),2%,8,10,5%,-6%,2%
SMILES,HEK293 tox,DRD3 antagonist,D3 ag,GLP1R inv ag,GLP-1R agonist,ClpP mod
O=C(Nc1ccc(Br)cc1)/C(=C/c1cccc([N+](=O)[O-])c1)NC(=O)C1CCCCC1,?,-63*,-9,?,-11%,2%
Cc1cnn(-c2nc(-c3cccs3)cc(C(F)(F)F)n2)c1,-6%,23,17,?,16%,-23%
O=C(N/N=C\c1cc2c(cc1Cl)OCO2)c1cccnc1,3%,16,2,16%,-2%,-3%
CC1CC(C)CN(C(=O)c2ccc3c(c2)N(Cc2ccccc2)CCS3)C1 (centres undefined),-16%,-9,-3,11µM*,19%,4%
COC(=O)C1Cc2c([nH]c3ccccc23)C2(CCN(Cc3ccccc3)CC2)N1 (centres undefined),?,-93*,-23,?,6%,.
COc1ccc(-c2c3c(nc4sc5c(=O)[nH]c(C)nc5c24)CCC3)cc1,2%,11,0,83%,1%,28µM*
O=c1[nH]c(NNC(=S)NCc2ccccc2)nc2c1C1(CCCCC1)Cc1ccccc1-2,-10%,-20,2,?,-4%,16µM*
COc1cc(OC)c(Nc2ncnc3onc(-c4cccc(Cl)c4)c23)cc1Cl,14%,.,6,0%,1%,-7%
CCOC(=O)c1cc(-c2ccc(OC)c(S(=O)(=O)NC3CCCCC3)c2)on1,-13%,.,-9,3%,.,-22%
N#C/C(=C(/O)CSc1ccccn1)c1nc2ccccc2s1,-22%,13,1,8%,0%,0%
CCCN(CCC)C(=O)C(CCC(=O)OCCCN1CCN(CCOC(=O)Cc2c(C)n(C(=O)c3ccc(Cl)cc3)c3ccc(OC)cc23)CC1)NC(=O)c1ccccc1 (centres undefined),.,.,-30,.,0%,.
COc1ccc(C(=O)N2CCCC2)cc1,11%,-13,-8,1%,2%,-2%
CCN(CC)S(=O)(=O)c1ccc(OC)c(NC(=O)C(C)Oc2ccc3c(C)cc(=O)oc3c2)c1 (centres undefined),?,-2,-7,-30%,3%,25µM*
COc1ccc(CCNC(=O)c2cnc3ccc(C)cn3c2=O)cc1OC,1%,.,1,33%,.,-20%
CC(C)(C)c1nn(-c2ccccc2)c2[nH]c(=O)c(C=O)cc12,-3%,-101*,-34,?,9%,-2%
Cc1ccc(NC(=O)CC(C)S(=O)(=O)c2ccc3c(c2)NC(=O)CO3)c(C)c1 (centres undefined),2%,.,0,16%,.,-1%
Cc1cc(=O)[nH]c2nnc(SCC(=O)NC(C)(C)C)n12,-1%,.,-8,-2%,.,-7%
Cc1cccc(C)c1NC(=O)C1=C(O)c2ccccc2N(C)S1(=O)=O,-7%,-52*,6,?,1%,0%
CCc1cccc(NC(=O)C2CCCN(c3ncnc4onc(-c5ccc(F)cc5)c34)C2)c1 (centres undefined),-15%,.,1,?,.,?

# Screening results deposited in PubChem BioAssay by National Center for Advancing Translational Sciences (NCATS).
